A selection: hits, their analogues and other compounds. The true share with any hit is near 6.7%.
Pf Dd2 inh: P. falciparum Dd2 growth inhibition. SYBR Green, 72 h; hits give low values. activity change, % at 10 µM. hit rate 2.3% among 94,000. AID 1159554; in the data active = activity change below about -80%; inconclusive = no clear call, values can overlap the other calls
C diff growth: inhibitors of Clostridium difficile growth; Clostridium difficile clinical isolate growth, OD600, 24 h; hits give low values; growth activity, negative = inhibition, % at 16 µg/mL (by protocol); hit rate 0.25% among 86,000; AID 1259249;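 active = mean growth activity at or below -80% and every replicate also at or below -80%; inconclusive = mean at or below -80% but some replicate above -80%; inactive = mean growth activity above -80%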;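 note: 0% = DMSO wells and -100% = levofloxacin 16 µg/mL wells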
T cruzi growth-1: T. cruzi proliferation inhibition. T. cruzi beta-gal in NIH3T3, GalScreen luminescence, 90 h. inhibition, % at 8.34 µM. hit rate 5.9% among 77,000. AID 624255;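 active = mean inhibition above about 93%, with at least 55% of replicates each passing it, limit read from the data, passing the limit was not always enough; inconclusive = only one of those two conditions holds; inactive = neither condition holds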
T cruzi growth-2: inhibitors of T. cruzi proliferation. AID 651739. hit rate 72% among 5,600. shares compounds with T cruzi growth-1. inhibition, % at 8.35 µM. T. cruzi beta-gal in NIH3T3, GalScreen luminescence, 90 h;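 active = mean replicate inhibition above about 95% and at least 55% of replicates individually reaching it, limit read from the data; inconclusive = only one of the two criteria is met; inactive = neither criterion is met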
T cruzi growth-3: inhibitors of T. cruzi proliferation. T. cruzi beta-gal in NIH3T3, GalScreen luminescence, 90 h. inhibition, % at 2.09 µM. shares compounds with T cruzi growth-1. hit rate 21% among 5,600;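 active = mean inhibition above about 95%, with at least 55% of replicates also reaching it, limit read from the data; inconclusive = meets just one of the two conditions; inactive = meets neither condition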;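 note: plate controls were neutral control median for no effect and positive control median for full effect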
3T3 cytotox: NIH/3T3 (mouse) viability loss. AID 651742. NIH/3T3 viability, CellTiter-Glo ATP luminescence, 90 h. hit rate 14% among 5,600. cytotoxicity (signal decrease), % at 8.35 µM. shares compounds with T cruzi growth-1;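 active = mean signal decrease across replicates above about 35% based on untreated-well scatter, with enough replicates individually passing, limit read from the data; inconclusive = no rule stated though some were filed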;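 note: 0% = median of neutral control wells and 100% = median of positive control wells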
3T3 cytotox 2: kills mouse NIH/3T3 fibroblasts. shares compounds with T cruzi growth-1. NIH/3T3 viability, CellTiter-Glo ATP luminescence, 90 h. inhibition, % at 24.9 µM. hit rate 56% among 5,600;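 active = mean loss of cell viability signal at or above a set limit, and enough replicates individually reaching it; inconclusive = meets only the mean limit or only the replicate share; inactive = meets neither condition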;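 note: 0% = median of neutral control wells and 100% = median of positive control wells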
The depositor's hits bear a star; ? = inconclusive; nt = not tested or not shown.

SMILES | Pf Dd2 inh | C diff growth | T cruzi growth-1 | T cruzi growth-2 | T cruzi growth-3 | 3T3 cytotox | 3T3 cytotox 2
CO[C@H]1CN(C)C(=O)c2ccc(NC(=O)c3nc4ccccc4s3)cc2OC[C@H](C)N(Cc2cccnc2)C[C@H]1C | -49.1 | -9.2 | 89.8 | nt | nt | nt | nt
O=C(NCC[C@@H]1CC[C@H](NC(=O)C2CCC2)[C@@H](CO)O1)c1cc(Cl)cc(Cl)c1 | 35.5 | -5.3 | nt | nt | nt | nt | nt
CO[C@H]1CN(C)C(=O)c2cc(NC(=O)CC(F)(F)F)ccc2OC[C@@H](C)NC[C@@H]1C | 21.9 | -2.0 | nt | nt | nt | nt | nt
OC[C@@H]1[C@H](c2ccc(-c3cccc(F)c3)cc2)[C@H]2CN(Cc3cncnc3)CCCCN12 | 9.1 | -3.0 | 95.6* | 73.1 | 70.4 | 20.0 | 102.1*
C[C@H]1CN([C@@H](C)CO)S(=O)(=O)c2ccc(C#CCN(C)C)cc2O[C@H]1CN(C)Cc1ccccn1 | -18.0 | -5.5 | 91.8* | ? | 52.2 | 6.0 | ?
COc1ccc2c3c(n(C)c2c1)[C@H](CO)N(C(=O)Cc1ccccn1)CC31CCN(Cc2ccccn2)CC1 | -37.9 | 4.5 | nt | nt | nt | nt | nt
C[C@H]1CN([C@@H](C)CO)S(=O)(=O)c2ccc(C#CC3CCCC3)cc2O[C@@H]1CN(C)Cc1cccnc1 | -66.3 | 10.0 | 97.9* | 100.9* | 110.8* | -10.3 | 105.4*
CC(C)NC(=O)N(C)C[C@@H]1Oc2ncc(C#Cc3ccncc3)cc2C(=O)N([C@@H](C)CO)C[C@H]1C | -1.0 | 2.1 | -13.5 | nt | nt | nt | nt
CC(C)CC#Cc1ccc2c(c1)O[C@H](CN(C)Cc1ccccc1)[C@H](C)CN([C@@H](C)CO)S2(=O)=O | -63.6 | 18.0 | 122.3* | 93.2 | 110.8* | 20.6 | 106.7*
CC(=O)N1CC2(C1)[C@H](c1ccc(-c3ccc(C#N)cc3)cc1)[C@@H](CO)N2C(C)=O | -0.2 | 0.4 | nt | nt | nt | nt | nt
CC(C)NC[C@H]1[C@H](c2ccc(C3=CCCCC3)cc2)[C@@H](CO)N1C(=O)NC(C)C | -42.0 | 43.0 | 98.3* | 104.4* | 48.4 | 33.1 | 104.3*
Cc1ccc(S(=O)(=O)Nc2ccc3c(c2)C(=O)N([C@@H](C)CO)C[C@H](C)[C@H](CN(C)C(=O)Nc2ccc(C(F)(F)F)cc2)OCCCC[C@H](C)O3)cc1 | -27.6 | -2.6 | nt | nt | nt | nt | nt
Cc1ccccc1-c1ccc2c(c1)O[C@@H](CN(C)Cc1ccncc1)[C@@H](C)CN([C@@H](C)CO)S2(=O)=O | -61.2 | 2.1 | 89.9 | nt | nt | nt | nt
COc1ccc(S(=O)(=O)Nc2ccc3c(c2)C(=O)N([C@H](C)CO)C[C@@H](C)[C@H](CN(C)C(=O)NC2CCCCC2)OCCCC[C@H](C)O3)cc1 | -48.2 | -10.5 | nt | nt | nt | nt | nt
C[C@H]1CN([C@@H](C)CO)S(=O)(=O)c2ccc(-c3ccncc3)cc2O[C@@H]1CN(C)Cc1ccc(Oc2ccccc2)cc1 | -78.7 | 34.6 | ? | 92.0 | 106.6* | 85.7* | 102.5*
C/C=C/c1ccc([C@@H]2[C@@H](CO)N3CCCCN(S(=O)(=O)c4cccs4)C[C@H]23)cc1 | -14.1 | 53.1 | 74.6 | nt | nt | nt | nt
C[C@H]1CN([C@@H](C)CO)C(=O)c2cc(NC(=O)C3CC3)ccc2O[C@H]1CN(C)C(=O)NC1CCCCC1 | 11.9 | -2.3 | 21.2 | nt | nt | nt | nt
C[C@@H]1CN([C@@H](C)CO)C(=O)c2cc(NS(=O)(=O)c3ccc(F)cc3)ccc2O[C@@H](C)CCCCO[C@H]1CN(C)Cc1ccc2c(c1)OCO2 | -56.3 | nt | 71.5 | nt | nt | nt | nt
CC(C)c1cn(CC[C@H]2CC[C@@H](NC(=O)C3CC3)[C@@H](CO)O2)nn1 | 21.7 | nt | 30.5 | nt | nt | nt | nt
COc1cccc(S(=O)(=O)Nc2ccc3c(c2)OC[C@H](C)N(Cc2ccccc2F)C[C@H](C)[C@@H](OC)CN(C)C3=O)c1 | -39.8 | -5.5 | nt | nt | nt | nt | nt
C[C@H](CO)N1C[C@H](C)[C@@H](CN(C)Cc2ccncc2)Oc2ccc(NS(=O)(=O)c3cccs3)cc2CC1=O | -13.9 | 11.5 | 1.5 | nt | nt | nt | nt
C[C@@H]1CN([C@H](C)CO)S(=O)(=O)c2ccc(C3=CCCCC3)cc2O[C@@H]1CN(C)C(=O)c1ccc(F)cc1 | -35.5 | -0.5 | 113.2* | 107.4* | 91.5 | 18.1 | 100.8*

Screening data: PubChem BioAssay, Broad Institute
